Data reported in the supplement of paper PMC11732987, “Enantioselective OTUD7B fragment discovery through chemoproteomics screening and high-throughput optimisation” (Communications Chemistry, 2025).

Key:
Assay in all cases: log2 ratio of Biotin-Ahx-Ub-VS probe labelling (fragment/DMSO); higher = less target engagement (more negative = stronger competition), active = hit call of the paper (q ≤ 0.05, log2 ratio ≤ -1)
Details in all cases: compound concentration: 200 uM; treatment time: 3 h
USP34 = USP34 (UniProt Q70CQ2)
USP34, sequence (Q70CQ2 whole entry, the tested form may be a part): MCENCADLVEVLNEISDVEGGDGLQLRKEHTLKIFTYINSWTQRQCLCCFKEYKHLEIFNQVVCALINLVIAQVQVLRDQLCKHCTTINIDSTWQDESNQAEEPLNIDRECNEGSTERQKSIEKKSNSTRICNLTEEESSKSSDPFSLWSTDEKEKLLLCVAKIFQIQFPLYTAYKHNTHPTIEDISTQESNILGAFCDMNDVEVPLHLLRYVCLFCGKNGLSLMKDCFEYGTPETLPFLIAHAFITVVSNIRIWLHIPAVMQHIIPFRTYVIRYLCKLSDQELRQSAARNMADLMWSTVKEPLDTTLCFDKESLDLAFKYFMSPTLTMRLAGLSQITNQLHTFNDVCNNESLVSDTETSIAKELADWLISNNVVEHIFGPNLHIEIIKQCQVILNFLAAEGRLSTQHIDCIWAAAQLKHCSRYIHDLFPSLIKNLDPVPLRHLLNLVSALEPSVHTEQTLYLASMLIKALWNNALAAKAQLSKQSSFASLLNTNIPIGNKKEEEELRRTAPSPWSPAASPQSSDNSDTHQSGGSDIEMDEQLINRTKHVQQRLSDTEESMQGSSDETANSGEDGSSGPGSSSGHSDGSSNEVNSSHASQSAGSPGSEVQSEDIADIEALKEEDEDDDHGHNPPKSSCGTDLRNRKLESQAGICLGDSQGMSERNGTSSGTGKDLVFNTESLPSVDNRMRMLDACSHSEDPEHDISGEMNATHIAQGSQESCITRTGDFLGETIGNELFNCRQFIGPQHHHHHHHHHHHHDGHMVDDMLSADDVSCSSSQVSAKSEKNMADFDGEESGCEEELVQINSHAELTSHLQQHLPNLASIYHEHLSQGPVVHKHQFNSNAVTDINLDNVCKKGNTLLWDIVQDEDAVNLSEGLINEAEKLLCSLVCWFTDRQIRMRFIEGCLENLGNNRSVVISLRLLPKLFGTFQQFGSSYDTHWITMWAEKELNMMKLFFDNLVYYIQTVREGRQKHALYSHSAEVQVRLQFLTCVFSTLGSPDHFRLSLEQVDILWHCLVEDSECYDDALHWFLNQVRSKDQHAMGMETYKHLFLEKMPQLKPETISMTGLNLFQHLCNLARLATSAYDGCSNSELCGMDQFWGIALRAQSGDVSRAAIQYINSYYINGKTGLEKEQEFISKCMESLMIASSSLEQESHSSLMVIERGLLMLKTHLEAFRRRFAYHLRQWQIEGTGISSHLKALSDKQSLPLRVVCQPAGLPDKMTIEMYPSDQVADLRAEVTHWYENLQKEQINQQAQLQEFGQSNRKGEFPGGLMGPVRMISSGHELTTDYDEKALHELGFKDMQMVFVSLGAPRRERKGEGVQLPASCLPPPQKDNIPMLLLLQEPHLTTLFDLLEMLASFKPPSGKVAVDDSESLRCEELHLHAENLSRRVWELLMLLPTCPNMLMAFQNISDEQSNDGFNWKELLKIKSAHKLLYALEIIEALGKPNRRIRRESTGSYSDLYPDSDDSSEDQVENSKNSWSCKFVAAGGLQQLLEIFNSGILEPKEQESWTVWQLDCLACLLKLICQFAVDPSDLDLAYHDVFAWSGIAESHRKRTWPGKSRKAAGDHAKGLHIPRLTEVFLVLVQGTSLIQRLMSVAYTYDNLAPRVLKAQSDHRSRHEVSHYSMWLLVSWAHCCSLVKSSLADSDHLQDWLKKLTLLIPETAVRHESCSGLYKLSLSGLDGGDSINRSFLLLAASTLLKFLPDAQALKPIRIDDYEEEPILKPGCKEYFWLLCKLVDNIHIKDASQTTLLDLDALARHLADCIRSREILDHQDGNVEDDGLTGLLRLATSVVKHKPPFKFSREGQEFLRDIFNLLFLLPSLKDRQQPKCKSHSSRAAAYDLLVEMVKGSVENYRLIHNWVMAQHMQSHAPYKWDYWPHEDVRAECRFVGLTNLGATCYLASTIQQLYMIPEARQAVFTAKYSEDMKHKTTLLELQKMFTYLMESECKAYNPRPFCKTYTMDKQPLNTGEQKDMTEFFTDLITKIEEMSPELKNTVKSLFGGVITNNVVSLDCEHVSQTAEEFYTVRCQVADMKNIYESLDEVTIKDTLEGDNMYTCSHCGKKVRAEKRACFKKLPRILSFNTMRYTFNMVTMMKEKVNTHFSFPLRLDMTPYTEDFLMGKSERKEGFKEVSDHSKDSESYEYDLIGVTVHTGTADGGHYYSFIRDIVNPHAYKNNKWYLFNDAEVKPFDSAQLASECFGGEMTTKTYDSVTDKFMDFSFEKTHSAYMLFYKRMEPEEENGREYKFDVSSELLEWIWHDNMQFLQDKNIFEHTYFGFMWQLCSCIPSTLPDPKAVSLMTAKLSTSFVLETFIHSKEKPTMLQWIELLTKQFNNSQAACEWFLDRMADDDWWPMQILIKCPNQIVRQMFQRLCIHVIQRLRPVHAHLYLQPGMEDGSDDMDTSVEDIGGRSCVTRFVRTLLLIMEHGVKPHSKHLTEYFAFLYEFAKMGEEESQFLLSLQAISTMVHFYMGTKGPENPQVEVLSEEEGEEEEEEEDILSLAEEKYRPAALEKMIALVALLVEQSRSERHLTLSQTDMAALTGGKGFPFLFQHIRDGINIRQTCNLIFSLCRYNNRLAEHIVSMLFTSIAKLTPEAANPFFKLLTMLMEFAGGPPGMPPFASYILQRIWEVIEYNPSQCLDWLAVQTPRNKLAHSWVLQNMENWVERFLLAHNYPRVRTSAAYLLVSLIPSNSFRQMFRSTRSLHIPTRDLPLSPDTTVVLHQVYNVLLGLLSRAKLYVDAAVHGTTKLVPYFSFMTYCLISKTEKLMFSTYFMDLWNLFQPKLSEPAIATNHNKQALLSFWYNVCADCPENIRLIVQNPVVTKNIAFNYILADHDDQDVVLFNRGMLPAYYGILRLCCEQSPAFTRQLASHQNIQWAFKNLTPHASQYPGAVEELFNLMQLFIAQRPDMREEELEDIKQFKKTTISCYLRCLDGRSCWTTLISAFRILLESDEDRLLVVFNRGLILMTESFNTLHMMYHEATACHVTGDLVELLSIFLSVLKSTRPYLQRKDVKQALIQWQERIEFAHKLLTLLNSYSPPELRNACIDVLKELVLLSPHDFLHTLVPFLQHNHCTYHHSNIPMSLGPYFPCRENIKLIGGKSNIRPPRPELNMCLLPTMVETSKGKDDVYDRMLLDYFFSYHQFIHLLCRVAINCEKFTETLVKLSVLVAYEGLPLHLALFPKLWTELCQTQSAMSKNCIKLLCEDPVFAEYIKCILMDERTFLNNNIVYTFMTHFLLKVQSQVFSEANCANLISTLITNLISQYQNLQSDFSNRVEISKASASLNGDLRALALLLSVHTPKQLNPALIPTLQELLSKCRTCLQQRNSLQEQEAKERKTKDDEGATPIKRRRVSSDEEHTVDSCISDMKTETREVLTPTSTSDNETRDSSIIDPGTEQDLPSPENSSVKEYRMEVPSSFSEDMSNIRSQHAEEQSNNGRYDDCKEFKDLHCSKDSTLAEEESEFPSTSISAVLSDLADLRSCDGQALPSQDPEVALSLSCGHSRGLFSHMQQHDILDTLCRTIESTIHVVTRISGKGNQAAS
Procedure, shortened: (§1)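 HEK293T lysate (495 µg per sample, in Tris/CHAPS/IGEPAL buffer with protease inhibitors) was exposed in triplicate for 3 h to fragment at 200 µM or to vehicle, then to Biotin-Ahx-Ub-VS at 0.5 µM final for 1 h. Labelled DUBs were enriched on NeutrAvidin, digested with LysC and trypsin, and analysed by diaPASEF LC-MS/MS. Spectronaut label-free quantities were normalised to the global median, and values are average log2 ratios of fragment over vehicle from an unpaired t-test. Only proteins with ≥2 unique peptides were used.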

USP36 = target: T1, USP36 (UniProt Q9P275)
T1 sequence (whole entry): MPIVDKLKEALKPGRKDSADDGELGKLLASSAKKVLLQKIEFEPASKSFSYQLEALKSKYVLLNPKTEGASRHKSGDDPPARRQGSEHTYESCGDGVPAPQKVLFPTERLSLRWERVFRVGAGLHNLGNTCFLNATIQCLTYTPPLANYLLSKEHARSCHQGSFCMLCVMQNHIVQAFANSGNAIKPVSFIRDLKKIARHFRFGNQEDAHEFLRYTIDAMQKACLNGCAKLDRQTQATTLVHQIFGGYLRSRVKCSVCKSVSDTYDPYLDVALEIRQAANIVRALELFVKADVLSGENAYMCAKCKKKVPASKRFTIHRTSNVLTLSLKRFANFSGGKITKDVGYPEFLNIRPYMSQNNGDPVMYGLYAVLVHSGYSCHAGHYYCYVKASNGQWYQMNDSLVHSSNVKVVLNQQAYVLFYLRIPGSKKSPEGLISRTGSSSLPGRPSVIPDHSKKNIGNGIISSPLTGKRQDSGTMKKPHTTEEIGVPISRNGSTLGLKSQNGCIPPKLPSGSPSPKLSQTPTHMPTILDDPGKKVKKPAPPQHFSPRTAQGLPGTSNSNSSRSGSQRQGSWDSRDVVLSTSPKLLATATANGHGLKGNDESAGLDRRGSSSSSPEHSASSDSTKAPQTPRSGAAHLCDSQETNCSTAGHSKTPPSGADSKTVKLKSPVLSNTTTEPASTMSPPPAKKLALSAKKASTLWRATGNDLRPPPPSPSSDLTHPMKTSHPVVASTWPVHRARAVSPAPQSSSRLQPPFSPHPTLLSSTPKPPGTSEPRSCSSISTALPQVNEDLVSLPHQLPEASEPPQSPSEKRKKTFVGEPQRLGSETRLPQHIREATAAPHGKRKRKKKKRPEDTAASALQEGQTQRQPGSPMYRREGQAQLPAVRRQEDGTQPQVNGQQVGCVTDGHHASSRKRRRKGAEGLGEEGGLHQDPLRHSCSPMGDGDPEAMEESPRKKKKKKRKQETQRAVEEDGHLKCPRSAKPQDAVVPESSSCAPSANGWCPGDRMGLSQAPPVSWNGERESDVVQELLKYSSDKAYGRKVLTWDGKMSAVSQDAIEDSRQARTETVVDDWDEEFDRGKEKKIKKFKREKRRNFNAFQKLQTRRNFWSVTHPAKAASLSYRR
Procedure, shortened: as §1

USP38 = target: T2, USP38 (UniProt Q8NB14)
T2 sequence (whole entry): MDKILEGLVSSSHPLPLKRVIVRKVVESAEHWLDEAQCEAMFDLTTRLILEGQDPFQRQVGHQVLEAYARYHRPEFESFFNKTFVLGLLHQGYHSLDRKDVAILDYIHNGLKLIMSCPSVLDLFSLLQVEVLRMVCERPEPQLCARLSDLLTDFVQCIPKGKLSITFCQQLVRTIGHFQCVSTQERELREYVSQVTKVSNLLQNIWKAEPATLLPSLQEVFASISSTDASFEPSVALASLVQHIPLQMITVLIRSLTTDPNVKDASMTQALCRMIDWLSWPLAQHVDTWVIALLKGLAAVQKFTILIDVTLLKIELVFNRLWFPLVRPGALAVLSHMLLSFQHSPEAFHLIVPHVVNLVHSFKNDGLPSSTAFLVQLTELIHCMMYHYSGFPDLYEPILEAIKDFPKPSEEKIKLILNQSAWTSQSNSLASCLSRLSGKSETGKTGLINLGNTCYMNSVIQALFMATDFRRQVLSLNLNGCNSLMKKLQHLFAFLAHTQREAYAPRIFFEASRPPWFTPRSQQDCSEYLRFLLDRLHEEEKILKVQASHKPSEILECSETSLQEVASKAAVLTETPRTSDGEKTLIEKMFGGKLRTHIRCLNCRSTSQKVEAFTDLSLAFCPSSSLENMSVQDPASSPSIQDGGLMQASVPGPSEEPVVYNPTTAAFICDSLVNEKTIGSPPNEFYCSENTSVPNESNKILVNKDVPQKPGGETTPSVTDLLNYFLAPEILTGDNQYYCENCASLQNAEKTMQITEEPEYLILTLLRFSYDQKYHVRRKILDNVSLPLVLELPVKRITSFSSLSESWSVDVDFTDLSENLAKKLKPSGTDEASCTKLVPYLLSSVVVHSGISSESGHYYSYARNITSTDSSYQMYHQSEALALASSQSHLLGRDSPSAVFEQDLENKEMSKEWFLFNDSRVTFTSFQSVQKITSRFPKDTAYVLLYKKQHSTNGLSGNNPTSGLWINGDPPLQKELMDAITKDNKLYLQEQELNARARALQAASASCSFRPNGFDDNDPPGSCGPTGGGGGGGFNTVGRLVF
Procedure, shortened: as §1

USP39 = target: T3, USP39 (UniProt Q53GS9)
T3 sequence (whole entry): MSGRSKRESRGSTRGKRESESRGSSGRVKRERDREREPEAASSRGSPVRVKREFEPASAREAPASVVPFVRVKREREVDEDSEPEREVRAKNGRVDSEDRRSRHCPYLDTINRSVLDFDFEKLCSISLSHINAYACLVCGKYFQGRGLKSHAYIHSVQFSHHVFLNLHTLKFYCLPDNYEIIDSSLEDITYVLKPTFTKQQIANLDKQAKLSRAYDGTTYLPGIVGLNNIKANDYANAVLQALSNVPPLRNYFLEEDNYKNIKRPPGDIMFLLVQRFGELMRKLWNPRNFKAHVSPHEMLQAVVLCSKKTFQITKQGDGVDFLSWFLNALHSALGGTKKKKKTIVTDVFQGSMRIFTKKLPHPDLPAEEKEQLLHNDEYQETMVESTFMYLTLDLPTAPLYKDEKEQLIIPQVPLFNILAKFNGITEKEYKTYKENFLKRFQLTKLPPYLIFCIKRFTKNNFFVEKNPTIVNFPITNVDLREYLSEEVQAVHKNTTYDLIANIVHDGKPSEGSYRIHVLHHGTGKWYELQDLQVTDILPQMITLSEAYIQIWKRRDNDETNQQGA
Procedure, shortened: as §1

USP4 = target: T4, USP4 (UniProt Q13107)
T4 sequence (whole entry): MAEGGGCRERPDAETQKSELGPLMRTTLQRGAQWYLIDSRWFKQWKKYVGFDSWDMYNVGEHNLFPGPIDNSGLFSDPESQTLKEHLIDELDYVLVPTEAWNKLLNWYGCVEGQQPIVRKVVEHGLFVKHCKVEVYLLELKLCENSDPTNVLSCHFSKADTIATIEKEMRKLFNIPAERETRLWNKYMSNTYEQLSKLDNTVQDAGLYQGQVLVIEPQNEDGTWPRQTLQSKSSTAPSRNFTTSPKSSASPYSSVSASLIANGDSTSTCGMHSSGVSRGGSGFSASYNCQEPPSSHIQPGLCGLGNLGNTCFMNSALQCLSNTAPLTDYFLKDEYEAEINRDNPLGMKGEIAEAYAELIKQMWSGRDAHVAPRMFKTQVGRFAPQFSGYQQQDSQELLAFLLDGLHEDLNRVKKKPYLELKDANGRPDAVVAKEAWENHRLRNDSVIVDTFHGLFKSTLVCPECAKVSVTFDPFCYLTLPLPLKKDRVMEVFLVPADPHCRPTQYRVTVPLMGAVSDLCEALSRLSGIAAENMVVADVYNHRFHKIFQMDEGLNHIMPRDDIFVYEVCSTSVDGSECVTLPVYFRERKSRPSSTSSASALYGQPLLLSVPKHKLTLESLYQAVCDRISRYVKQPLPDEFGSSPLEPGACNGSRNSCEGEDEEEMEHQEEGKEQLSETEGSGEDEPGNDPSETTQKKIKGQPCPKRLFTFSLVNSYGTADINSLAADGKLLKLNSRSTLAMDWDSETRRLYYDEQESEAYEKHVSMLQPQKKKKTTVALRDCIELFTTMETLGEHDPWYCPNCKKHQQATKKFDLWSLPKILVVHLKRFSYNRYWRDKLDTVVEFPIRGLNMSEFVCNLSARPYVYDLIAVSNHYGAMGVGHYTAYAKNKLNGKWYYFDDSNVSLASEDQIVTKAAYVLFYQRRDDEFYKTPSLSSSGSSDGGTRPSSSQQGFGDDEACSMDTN
Procedure, shortened: as §1

Measured: log2 ratio of Biotin-Ahx-Ub-VS probe labelling

O=C(CCl)NC1CCC2(CC1)OCCO2
inactive: USP34 -0.314 | USP36 -0.227 | USP38 -0.0225 | USP39 0.0631 | USP4 -0.0958
